# Only some compounds are listed: those with a hit (about 4.6% of all), similar ones and a draw of the others.
# D1 antag: blocks dopamine activation of the human D1 receptor; HEK293 TREx D1 cells, calcium flux, dopamine EC80; active compounds read low; 3.2% of 360,000 active; activity change, negative = inhibition, % at 10 µM; P21728; in the data active = activity change below about -30%; also: % is scaled to controls: 0 for no effect and ±100 for the full control effect
#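 Using tetracycline-induced force-coupled D1 Hek293 cells and a calcium dye, signals were followed for 180 s after compound, then for 180 s after EC80 dopamine, to detect inhibitors.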
# Epigenetic derep: derepresses silenced GFP reporter in murine cells | 0.2% of 280,000 active | Potency, µM (highest dose often 53.9 µM), without a hit: top-dose GFP activation, usual class: activators | murine LDR cells, GFP reporter derepression, 30 h; active = well fitted activation curve with a large enough effect; also: potency is read from the fitted curve at half-maximal effect; % of control where 0% means no effect; nearly all actives have a fitted effect of over 60% in size
#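 Readout is the number of GFP-expressing murine LDR cells, counted by cytometry following washing. Cells were treated with compound for 30 h at 37 C; the stably integrated CMV-GFP locus is normally silent.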
# TRHR PAM: allosteric enhancers of human TRH receptor; TRHR cells, fluo-8 calcium fluorescence, EC20 TRH enhancement; enhancement, % at 2 µM; 0.66% of 360,000 active; AID 493056; in the data active = enhancement above about 30%; also: 0% is about no effect
# Target sequence (P34981 whole entry, looked up): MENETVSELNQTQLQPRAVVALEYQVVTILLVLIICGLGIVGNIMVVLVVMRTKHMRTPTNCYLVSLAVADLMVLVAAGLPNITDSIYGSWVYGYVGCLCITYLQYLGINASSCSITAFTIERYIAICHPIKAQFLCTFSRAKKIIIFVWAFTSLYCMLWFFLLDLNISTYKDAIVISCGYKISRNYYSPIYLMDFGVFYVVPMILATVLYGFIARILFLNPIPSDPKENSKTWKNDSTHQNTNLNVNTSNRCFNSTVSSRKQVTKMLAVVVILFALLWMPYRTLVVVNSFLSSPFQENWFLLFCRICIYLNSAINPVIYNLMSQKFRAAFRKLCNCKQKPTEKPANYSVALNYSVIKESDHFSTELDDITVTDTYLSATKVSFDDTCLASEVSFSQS
#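 Enhancer read-out: after compound pinning and an initial kinetic agonist-mode read, an EC20 of TRH (10 nM final) was injected and fluo-8 calcium signal (Ex 480/Em 530) followed at 1 s/cycle for 100 cycles in TRHR-expressing cells.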
# D1 PAM: human D1 dopamine receptor positive modulation; P21728; HEK293 TREx D1 cells, calcium flux, dopamine EC20 potentiation; potentiation, % at 10 µM; 0.036% of 360,000 active; in the data active = potentiation above about 30%; also: 0% is about no effect
# D1 agonist: human D1 receptor agonism | 1% of 360,000 active | AID 504660 | HEK293 T-REx D1 cells, calcium flux, agonist mode | activation, % at 2 µM | P21728; also: 0% is about no effect
#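 Agonism was scored from calcium flux recorded over 180 s (1 read/s) after pintool compound addition, following a 10-cycle baseline. Cells were inducible force-coupled HEK293 TREx D1, plated overnight at 30 C and loaded with no-wash calcium dye.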
# TRHR agonist: activates the human TRH receptor. P34981. TRHR cells, calcium flux fluo-8, FDSS agonist mode. activation, % at 2 µM. 0.18% of 360,000 active. AID 493084; also: 0% is about no effect
#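 Fluo-8-loaded TRHR cells; 10 s baseline, compound added, kinetic Ca2+ fluorescence read 1/s, agonist mode.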
# Starred values were filed as active, the others as inactive; ? = inconclusive; nt = not tested or not shown; [ ] = remark or other dose. Rule as the data show it, unless noted: active = activation above about 30%; inactive = the rest.
SMILES,D1 antag,Epigenetic derep,TRHR PAM,D1 PAM,D1 agonist,TRHR agonist
COc1ccc(CNC(=O)CCc2c(C)nn(-c3ccc(N4CCCCC4)nn3)c2C)c(OC)c1,0,0%,10,-4,0,0
O=C(NCc1ccccn1)Nc1ccc(Cl)c(Cl)c1,-13,-1%,0,0,1,0
COC(=O)N/N=C/c1cc(N=Nc2ccccc2Cl)ccc1O,0,1%,0,-4,3,0
COc1ccc(C[C@@](C)(N)C(=O)O)cc1OC,nt,4%[16.9 µM],nt,nt,nt,nt
O=C(Nc1ccc2c(c1)C(=O)NC2=O)c1cc(Cl)ccc1Cl,-31*,nt,3,-5,1,-2
Cc1ccc(NC(=O)C2CSC3(C)CCC(=O)N23)cc1S(=O)(=O)N1CCOCC1 (centres undefined),2,nt,9,nt,7,0
COc1cccc(NC(=O)N2CCC(n3c(C)nc4cccnc43)CC2)c1,1,1%,0,0,0,0
CCn1c(C(=O)N2CCC(C(=O)N3CCN(c4cc(C)ccc4C)CC3)CC2)cc2sccc21,-36*,1%,4,-3,-1,0
Cc1ccc(/C=N/NC(=O)c2nnn(-c3nonc3N)c2-c2cccs2)cc1,96,nt,20,19,163*,1
CN(C)n1cccc1/C=C(\C#N)S(=O)(=O)c1cccc(Cl)c1,-35*,-2%,-10,-8,6,0
COc1cccc(CCNC(=O)C2CCC(=O)N(Cc3cccc(OC)c3)C2)c1 (centres undefined),-52*,nt,-3,12,2,0
CC1=C(C(=O)Nc2cc(C)ccc2C)C2(CCCCCC2)OC1=O,7,0%,12,-1,-2,1
Cc1ccc(C(=O)NCCn2c(N)c(C#N)c3nc4ccccc4nc32)cc1,-2,?,0,-3,5,0
Cn1nc(C(=O)NCc2cccs2)c2ccccc2c1=O,-41*,0%,-2,-5,2,1
COc1ccc(NS(=O)(=O)c2ccc(N3CCOCC3)c(N)c2)cc1,-32*,nt,4,7,23,2
CCC(NC(=O)c1cc(COc2cc(C)c(Cl)c(C)c2)on1)c1ccncc1 (centres undefined),65,nt,-1,-4,36*,3
COc1ccc(/C=N/NC(=O)c2nnn(-c3nonc3N)c2-c2cccs2)cc1OC,-12,nt,-1,0,5,1
COc1ccc(/C=C/C2=CC3(C)CC2(C)C(c2ccc(OC)cc2)CC3=O)cc1 (centres undefined),nt,1%[10.1 µM],nt,nt,nt,nt
Cn1nccc1C(=O)Nc1sc2c(c1C#N)CCCC2,4,nt,0,-11,-1,2
COc1ccc(CN2CCc3c(c(=O)n4ncc(C(=O)N5CCN(c6ccccc6F)CC5)c4n3C)C2)cc1,10,3%,4,-2,3,0
COC(=O)c1ccccc1NC(=O)COC(=O)CO/N=C(\C)c1ccc2c(c1)OCO2,-31*,nt,-7,0,7,1
Cc1cc(N2C(=O)c3ccc(C(=O)Nc4ccc(O)cc4C(=O)O)cc3C2=O)no1,-35*,nt,0,-1,12,0
C=CCn1c(Oc2ccc(C=O)cc2OCC)nc2c1c(=O)n(C)c(=O)n2C,-61*,nt,2,-13,1,0
COc1cc(Cl)c(C)cc1NC(=O)c1cc2c(s1)-c1c(C)cccc1OC2,8,1%,-17,-4,-1,0
CCn1cc(C(=O)NCc2ccccc2)c(=O)c2cc(S(=O)(=O)N3CCOCC3)ccc21,0,6%,-9,1,1,0
SMILES,D1 antag,Epigenetic derep,TRHR PAM,D1 PAM,D1 agonist,TRHR agonist
CCOc1cc(CNCCO)cc(Br)c1OCc1ccc(Cl)cc1,nt,0%,nt,nt,nt,nt
Cc1cc(C)n(C(=O)/C(C#N)=N/Nc2cc(Cl)cc(Cl)c2)n1,-34*,-1%,-9,-6,20,1
CCOC(=O)c1ccc(NC(=O)CSc2nccn2-c2ccc(OCC)cc2)cc1,-19,1%,-4,-3,6,0
Nc1ncnc2c1ncn2[C@@H]1O[C@H](COP(=O)(O)OP(=O)(O)OC[C@H]2OC(O)[C@H](O)[C@@H]2O)[C@@H](O)[C@H]1O (some centres undefined),nt,1%,nt,nt,nt,nt
CCOC(=O)N1CCN(C(=O)CNS(=O)(=O)c2cccs2)CC1,5,-1%,-4,6,2,0
CCOc1ccc(OCc2ccc(C(=O)N3CCCC(C)C3)cc2)cc1 (centres undefined),-30*,0%,4,2,10,0
Cc1ccc(C)c(NC(=O)c2nnn(Cc3ccc(F)cc3Cl)c2N)c1,-32*,0%,0,-3,79*,9
NC(=O)COc1cccc2cccnc12,-79*,-1%,-23,-10,0,0
CN(CC(=O)Nc1cccc(F)c1)C(=O)c1ccc(C(=O)c2ccccc2)cc1,-60*,nt,-5,-6,18,4
CCOC(=O)c1ccc(NC(=O)CN(C)S(=O)(=O)c2ccc(OC)cc2)cc1,-16,0%,2,0,2,-1
O=C(NN1C(=O)C2C3C=CC(C4CC34)C2C1=O)c1ccc(Cl)c(Cl)c1 (centres undefined),-13,-1%,30*,0,1,1
CCOc1cc(CNCC(C)C)cc(Cl)c1OCc1ccccc1,9,-5%,-4,18,47*,0
COc1ccccc1C(=O)Nc1c(C(=O)c2ccccc2)oc2ccccc12,22,-1%,1,6,4,-1
CCC(C)NCCOc1ccc(C(C)(C)c2ccccc2)cc1 (centres undefined),-3,-2%,11,3,72*,3
Cc1ccc(NC(=O)Cn2c(=O)n(CCC(=O)NCc3ccccc3Cl)c(=O)c3ccccc32)cc1,3,9%,10,0,4,-1
CC(=O)c1cccc(NC(=O)CSCc2ccc(Br)cc2)c1,-33*,1%,-2,-7,10,0
CCCN(CCC)CCNC(=O)Cn1cnc2sc(C)c(S(=O)(=O)N3CCN(c4ccccc4OC)CC3)c2c1=O,0,0%,-5,0,0,0
Cc1ccc(/C=C(\C#N)C(=O)Nc2ccc(Br)cc2)o1,-4,22µM*,0,-1,1,1
Cc1nn(C)c(=O)c(N)c1-c1cc(-c2ccc(Cl)c(Cl)c2)n[nH]1,-47*,6%,-2,-4,8,0
